The results in this text go back to PubChem BioAssay.

In assay [1] the test system is PRMT1 (protein arginine N-methyltransferase 1). Put plainly: PRMT1 binders on small-molecule microarrays, primary screen, biochemical, small-molecule microarray, 635 nm fluorescence (AID 1088).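 Further: binding of Prmt1 protein to compounds spotted on small-molecule microarray slides.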 Particulars: small-molecule microarray binding, higher = more signal.
The nature of assay [2]: yeast growth modulation, basal conditions, primary screen, YJM789 clinical isolate, OD600, 24 h (AID 1089).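 Further: growth of clinical yeast isolate S. cerevisiae YJM 789 seeded 1000 cells per well; test concentration not given here.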 The note with it: S. cerevisiae YJM789 growth, higher = more signal, called active from +8 up or from −8 down.
A short description of assay [3]: fission yeast growth modulation, primary screen, strain 972, OD600, 24 h, no modulator (AID 1090).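 Further: basal condition with compound alone and no growth modifier present; test concentration not given here.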 Particulars: S. pombe 972 growth, higher = more signal, called active from +8 up or from −8 down.
Assay [4] can be described thus: S. cerevisiae growth modulation with rapamycin, primary screen, strain BY4716, OD600, 96 h (AID 1091). Further: test concentration not given here. The note with it: higher = more signal, called active from +8 up or from −8 down.
Assay [5] concerns the target Torsin-1A-interacting protein 2 (Homo sapiens) (UniProt Q8NFQ8). The assay can be described thus: LULL1 binders on small-molecule microarray, primary screen, cell lysate, human LULL1 lysate, 635/667 nm fluorescence (AID 1092).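 Further: probe is lysate of COS7 cells overexpressing human LULL1; score merges per-feature 667 nm fluorescence with signal-to-noise.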 The note with it: hLULL1 lysate binding, 635 nm fluorescence, higher = more signal.
Assay [6] is described as follows: E. coli growth modulation, two-sided OD650, primary screen, E. coli filamentation project, strain DRC41, 24 h (AID 1093).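 Further: MC1000 strain lacking acrAB efflux and sulA so SOS filamentation is blocked; test concentration not given here.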 The note with it: OD650, 24 h, higher = more signal, called active from +8 up or from −8 down.
Assay [7] in a line: small-molecule microarray binders of probe aLefty2, primary screen, biochemical, biotinylated probe, 635/667 nm fluorescence (AID 1094).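 Further: score merges spot fluorescence near 667 nm with spot signal-to-noise ratio.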 The note with it: higher = more signal.
The subject of assay [8] is Noggin (protein binding on small-molecule microarray). Put plainly: Noggin binders on small-molecule microarray, primary screen, biochemical, 635/667 nm fluorescence (AID 1095).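 Further: score merges 667 nm feature fluorescence with signal to noise over triplicate slides.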 The note with it: 635 nm fluorescence, higher = more signal.
The target in assay [9] is Neurogenic locus notch homolog protein 3 (Homo sapiens) (UniProt Q9UM47). The assay can be described thus: NOTCH3 binders on small-molecule microarray, primary screen, biochemical, 635/667 nm fluorescence (AID 1096). Particulars: NOTCH3 binding, 635 nm fluorescence, higher = more signal.
Neurogenic locus notch homolog protein 3 (Homo sapiens), sequence (Q9UM47 whole entry, looked up): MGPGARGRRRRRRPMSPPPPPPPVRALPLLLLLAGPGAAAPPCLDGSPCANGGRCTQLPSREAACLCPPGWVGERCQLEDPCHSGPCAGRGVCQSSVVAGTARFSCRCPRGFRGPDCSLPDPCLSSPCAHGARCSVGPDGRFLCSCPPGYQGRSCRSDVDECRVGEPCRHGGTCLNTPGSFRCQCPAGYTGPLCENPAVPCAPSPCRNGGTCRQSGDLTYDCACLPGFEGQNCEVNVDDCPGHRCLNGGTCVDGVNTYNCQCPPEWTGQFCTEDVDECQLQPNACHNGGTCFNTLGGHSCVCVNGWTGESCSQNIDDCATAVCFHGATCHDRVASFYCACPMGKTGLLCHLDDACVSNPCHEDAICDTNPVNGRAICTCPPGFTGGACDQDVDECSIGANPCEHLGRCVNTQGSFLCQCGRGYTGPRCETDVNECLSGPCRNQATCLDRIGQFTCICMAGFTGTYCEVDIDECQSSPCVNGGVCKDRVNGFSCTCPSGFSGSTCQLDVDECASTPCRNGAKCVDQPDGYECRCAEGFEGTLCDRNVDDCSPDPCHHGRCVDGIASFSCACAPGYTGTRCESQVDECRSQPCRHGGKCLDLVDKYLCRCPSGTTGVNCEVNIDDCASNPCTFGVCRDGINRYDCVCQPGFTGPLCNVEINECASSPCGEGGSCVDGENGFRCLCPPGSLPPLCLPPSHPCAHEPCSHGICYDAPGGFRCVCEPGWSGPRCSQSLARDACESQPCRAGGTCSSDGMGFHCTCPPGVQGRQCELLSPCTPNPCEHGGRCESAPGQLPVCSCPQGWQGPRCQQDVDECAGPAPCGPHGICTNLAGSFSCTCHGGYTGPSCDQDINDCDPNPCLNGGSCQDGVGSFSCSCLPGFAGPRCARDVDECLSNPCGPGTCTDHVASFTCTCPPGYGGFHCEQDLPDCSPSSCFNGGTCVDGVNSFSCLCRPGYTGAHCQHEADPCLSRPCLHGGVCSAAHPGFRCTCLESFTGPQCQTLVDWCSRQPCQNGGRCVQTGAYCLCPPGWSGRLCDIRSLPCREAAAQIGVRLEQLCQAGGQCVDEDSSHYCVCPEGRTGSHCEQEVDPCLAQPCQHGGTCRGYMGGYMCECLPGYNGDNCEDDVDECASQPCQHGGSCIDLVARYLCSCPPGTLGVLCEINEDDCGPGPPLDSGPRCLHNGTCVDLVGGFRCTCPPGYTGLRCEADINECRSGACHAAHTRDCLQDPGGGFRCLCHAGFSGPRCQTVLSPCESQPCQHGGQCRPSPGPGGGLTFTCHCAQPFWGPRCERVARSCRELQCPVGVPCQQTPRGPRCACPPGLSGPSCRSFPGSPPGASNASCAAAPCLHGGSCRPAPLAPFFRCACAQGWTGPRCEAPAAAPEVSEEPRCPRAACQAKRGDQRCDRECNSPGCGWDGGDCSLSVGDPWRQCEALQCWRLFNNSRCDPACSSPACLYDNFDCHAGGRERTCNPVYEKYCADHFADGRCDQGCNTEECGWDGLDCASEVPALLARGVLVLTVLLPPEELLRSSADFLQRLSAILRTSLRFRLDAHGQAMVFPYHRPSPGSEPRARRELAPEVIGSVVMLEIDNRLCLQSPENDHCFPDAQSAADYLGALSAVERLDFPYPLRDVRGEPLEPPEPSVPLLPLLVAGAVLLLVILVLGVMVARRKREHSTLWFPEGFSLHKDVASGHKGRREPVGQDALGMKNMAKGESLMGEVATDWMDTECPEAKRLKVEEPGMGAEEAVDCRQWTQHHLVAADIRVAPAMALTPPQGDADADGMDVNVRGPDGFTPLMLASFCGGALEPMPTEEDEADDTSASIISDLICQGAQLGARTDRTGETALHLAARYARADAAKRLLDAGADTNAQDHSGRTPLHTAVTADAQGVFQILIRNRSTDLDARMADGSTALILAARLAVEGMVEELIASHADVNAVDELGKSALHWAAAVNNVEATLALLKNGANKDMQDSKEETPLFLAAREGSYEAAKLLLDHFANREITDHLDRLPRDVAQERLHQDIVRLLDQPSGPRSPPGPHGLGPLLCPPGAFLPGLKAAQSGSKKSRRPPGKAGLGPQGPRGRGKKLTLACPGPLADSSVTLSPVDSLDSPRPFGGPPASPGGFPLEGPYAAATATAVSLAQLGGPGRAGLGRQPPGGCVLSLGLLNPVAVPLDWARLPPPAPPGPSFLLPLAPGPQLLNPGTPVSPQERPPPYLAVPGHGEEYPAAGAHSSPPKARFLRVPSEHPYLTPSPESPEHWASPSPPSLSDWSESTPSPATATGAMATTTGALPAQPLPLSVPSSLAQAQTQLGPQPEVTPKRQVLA
Assay [10] is described as follows: small-molecule microarray binders of probe aEGFR, primary screen, biochemical, biotinylated probe, 635/667 nm fluorescence (AID 1097).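 Further: probe is a biotinylated anti-EGFR antibody binding compounds printed on slides; score combines fluorescence near 667 nm and signal to noise of each spot.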 Particulars: higher = more signal.
Assay [11] deals with Plasmodium falciparum Sir2 (PF13_0152, Sir2A). The assay can be described thus: pfSir2 binders on small-molecule microarrays, primary screen, biochemical, small-molecule microarray, 635 nm fluorescence (AID 1098).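 Further: score merges spot fluorescence intensity with its signal-to-noise ratio.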 Particulars: small-molecule microarray binding, fluorescence 635 nm; higher = more signal.
A short description of assay [12]: small-molecule microarray binders of probe aDKK1, primary screen, biochemical, biotinylated probe, 635/667 nm fluorescence (AID 1099).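 Further: score merges 667nm spot fluorescence with signal to noise across triplicate slides; reference of the scale not given here.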 Particulars: higher = more signal.
The nature of assay [13]: small-molecule microarray binders of probe aCHRDL2, primary screen, biochemical, biotinylated probe, 635/667 nm fluorescence (AID 1100). The note with it: higher = more signal.
A short description of assay [14]: splicing luciferase reporter signal modulators, primary screen, spliceosome inhibition project, cell-based, HEK293, splice +/- reporter (AID 1101).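 Further: HEK293 cells carrying a splicing-competent luciferase reporter gene; test concentration not given here.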 Particulars: luminescence, 24 h, higher = more signal, called active from +8 up or from −8 down. In general terms: In a reporter assay the amount or activity of a reporter protein is the signal.
In assay [15] the target is Fibroblast growth factor 10 (Homo sapiens) (UniProt O15520). The assay can be described thus: FGF10 binders on small-molecule microarrays, primary screen, biochemical, small-molecule microarray, 635 nm fluorescence (AID 1102). The note with it: FGF10 binding, fluorescence 635 nm, higher = more signal.
Fibroblast growth factor 10 (Homo sapiens), sequence (O15520 whole entry, looked up): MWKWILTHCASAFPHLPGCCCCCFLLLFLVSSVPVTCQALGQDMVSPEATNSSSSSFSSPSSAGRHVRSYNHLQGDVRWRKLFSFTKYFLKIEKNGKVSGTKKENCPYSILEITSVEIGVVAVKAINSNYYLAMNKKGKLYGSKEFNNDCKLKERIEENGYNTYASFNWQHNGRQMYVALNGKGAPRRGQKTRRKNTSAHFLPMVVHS
The test system of assay [16] is glycogen synthase kinase-3 (GSK3A per assay name; protocol says GSK3B). The assay can be described thus: GSK3 binders on small-molecule microarrays, primary screen, biochemical, small-molecule microarray, 635 nm fluorescence, GSK3A (AID 1103). Further: the record names both GSK3A and GSK3B. Particulars: small-molecule microarray binding, fluorescence 635 nm; higher = more signal.
Assay [17] addresses Epidermal growth factor receptor (Homo sapiens) (UniProt P00533). Put plainly: EGFR binders on small-molecule microarrays, primary screen, biochemical, small-molecule microarray, 635 nm fluorescence (AID 1104).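 Further: score merges 667 nm emission intensity with spot signal to noise over triplicate slides.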 The note with it: EGFR binding, higher = more signal.
In assay [18] the target is Follistatin-related protein 3 (Homo sapiens) (UniProt O95633). Put plainly: FSTL3 binders on small-molecule microarrays, primary screen, biochemical, small-molecule microarray, 635 nm fluorescence (AID 1105).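 Further: score merges emission near 667 nm and signal to noise per printed spot across three slides.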 The note with it: FSTL3 binding, higher = more signal.
Follistatin-related protein 3 (Homo sapiens), sequence (O95633 whole entry, looked up): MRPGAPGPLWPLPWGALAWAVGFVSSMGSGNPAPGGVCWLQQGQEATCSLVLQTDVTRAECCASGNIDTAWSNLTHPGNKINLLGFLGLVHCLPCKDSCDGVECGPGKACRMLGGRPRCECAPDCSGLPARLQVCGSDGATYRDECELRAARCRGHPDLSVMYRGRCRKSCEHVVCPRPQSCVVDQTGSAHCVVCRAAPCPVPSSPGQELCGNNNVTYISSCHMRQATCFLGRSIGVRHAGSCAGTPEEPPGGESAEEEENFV
For assay [19], the target named is Dickkopf-related protein 1 (Homo sapiens) (UniProt O94907). The assay can be described thus: DKK1 binders on small-molecule microarrays, primary screen, biochemical, small-molecule microarray, 635 nm fluorescence scan (AID 1106).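 Further: score merges emission near 667 nm with signal to noise over three replicate slides.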 The note with it: DKK1 binding, higher = more signal.
Dickkopf-related protein 1 (Homo sapiens), sequence (O94907 whole entry, looked up): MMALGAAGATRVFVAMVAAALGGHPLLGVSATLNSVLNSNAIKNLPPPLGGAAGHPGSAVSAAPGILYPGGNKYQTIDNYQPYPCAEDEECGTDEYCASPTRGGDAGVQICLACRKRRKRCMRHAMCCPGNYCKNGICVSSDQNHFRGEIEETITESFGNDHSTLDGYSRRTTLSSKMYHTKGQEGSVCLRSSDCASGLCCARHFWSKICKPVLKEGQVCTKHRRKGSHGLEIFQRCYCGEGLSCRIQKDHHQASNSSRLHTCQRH
The test system of assay [20] is Inhibin beta A chain (activin A). The assay can be described thus: INHBA (activin A) binders on microarrays, primary screen, biochemical, small-molecule microarray, 635 nm fluorescence scan (AID 1107).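 Further: mouse activin A protein probed at 4.33 µg/mL on printed slides; score merges bound-protein fluorescence near 667 nm with spot signal-to-noise.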 The note with it: small-molecule microarray binding, higher = more signal.

Calls of active or inactive are those of the source.

Epidermal growth factor receptor (Homo sapiens), sequence (P00533 whole entry, looked up): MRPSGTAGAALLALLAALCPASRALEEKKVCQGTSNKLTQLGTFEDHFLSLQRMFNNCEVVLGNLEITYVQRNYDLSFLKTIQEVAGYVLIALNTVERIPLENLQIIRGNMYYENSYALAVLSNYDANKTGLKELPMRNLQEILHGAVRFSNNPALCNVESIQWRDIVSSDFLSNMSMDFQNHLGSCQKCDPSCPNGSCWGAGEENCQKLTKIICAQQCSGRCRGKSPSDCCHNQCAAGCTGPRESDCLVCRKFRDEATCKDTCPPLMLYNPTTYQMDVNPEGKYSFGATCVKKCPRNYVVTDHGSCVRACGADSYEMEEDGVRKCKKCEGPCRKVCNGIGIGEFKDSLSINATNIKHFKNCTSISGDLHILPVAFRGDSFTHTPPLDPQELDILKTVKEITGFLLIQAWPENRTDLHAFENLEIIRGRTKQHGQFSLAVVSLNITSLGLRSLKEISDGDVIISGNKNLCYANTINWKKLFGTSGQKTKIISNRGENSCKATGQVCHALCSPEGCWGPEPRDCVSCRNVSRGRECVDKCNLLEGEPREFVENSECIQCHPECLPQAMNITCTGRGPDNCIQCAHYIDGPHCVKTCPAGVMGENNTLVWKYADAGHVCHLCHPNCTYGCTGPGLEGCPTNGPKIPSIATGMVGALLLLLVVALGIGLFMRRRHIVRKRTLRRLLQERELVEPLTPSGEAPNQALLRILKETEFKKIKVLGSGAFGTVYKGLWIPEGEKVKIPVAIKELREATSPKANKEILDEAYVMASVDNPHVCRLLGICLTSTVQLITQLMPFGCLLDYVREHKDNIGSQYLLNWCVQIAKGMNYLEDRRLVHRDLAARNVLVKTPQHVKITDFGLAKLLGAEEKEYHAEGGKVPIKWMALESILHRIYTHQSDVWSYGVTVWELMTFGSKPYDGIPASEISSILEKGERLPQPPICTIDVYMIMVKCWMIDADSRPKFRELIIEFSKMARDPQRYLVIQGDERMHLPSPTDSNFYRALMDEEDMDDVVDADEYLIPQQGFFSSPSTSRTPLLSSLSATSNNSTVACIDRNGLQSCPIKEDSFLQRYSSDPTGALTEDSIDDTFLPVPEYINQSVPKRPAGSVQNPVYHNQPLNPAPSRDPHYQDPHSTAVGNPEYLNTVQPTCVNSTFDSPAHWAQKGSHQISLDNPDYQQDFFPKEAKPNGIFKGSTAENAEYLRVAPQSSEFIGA
Torsin-1A-interacting protein 2 (Homo sapiens), sequence (Q8NFQ8 whole entry, looked up): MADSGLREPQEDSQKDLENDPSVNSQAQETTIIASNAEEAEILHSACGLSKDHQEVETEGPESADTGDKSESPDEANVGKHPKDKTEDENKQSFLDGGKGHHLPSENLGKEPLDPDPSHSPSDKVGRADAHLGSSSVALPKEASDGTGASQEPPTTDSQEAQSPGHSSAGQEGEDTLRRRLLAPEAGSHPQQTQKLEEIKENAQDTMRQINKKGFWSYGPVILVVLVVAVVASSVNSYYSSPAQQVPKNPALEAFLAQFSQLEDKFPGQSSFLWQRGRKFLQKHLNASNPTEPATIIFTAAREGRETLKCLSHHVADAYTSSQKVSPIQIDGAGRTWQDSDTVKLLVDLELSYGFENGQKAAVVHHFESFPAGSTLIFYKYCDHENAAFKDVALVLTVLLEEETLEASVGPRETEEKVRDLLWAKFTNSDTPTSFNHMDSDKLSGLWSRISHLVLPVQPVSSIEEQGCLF

Turning to `COc1ccc([Si](C)(C)[C@@H]2[C@@H](CCn3cc([C@H](O)c4ccccc4)nn3)O[C@]3(C(=O)N(Cc4ccc(N5CCC5=O)cc4)c4ccccc43)[C@H]2C)cc1`, the composite z-score in assay [1] was 0.0655; in assay [5], 0.309; in assay [7] it was -0.177; in [8], 1.13; in [9] it was -0.231; in assay [10], -0.313. Also, the composite z-score was 0.453 in assay [11]; -0.213 in assay [12]; -0.0321 in assay [13]; 0.137 in assay [15]; -0.364 in assay [16]; -0.167 in assay [17]. The composite z-score in [18] was -0.0461; in assay [19], 0.135; in assay [20] it was 0.632. The z-score in assay [2] is 0.297 (inactive); in assay [3], 0.375 (inactive); in [4], 3.51 (inactive); in assay [6], 0.705 (inactive); in assay [14] it was -0.619 (inactive).

As to `CC(CO)N1C(=O)[C@@H]2[C@H]3C(=O)OCC=C[C@H]3OC23C=CCN(CCN2CCOCC2)C(=O)[C@@H]13` (stereo not given in full), the composite z-score in assay [1] was 0.658; in assay [5], -0.986; in assay [7] it was -0.33; in [8], 0.169; in assay [9], 0.0282; in [10], -0.0828. The composite z-score was 1.12 in assay [11]; -0.373 in assay [12]; -0.646 in assay [13]; -0.199 in assay [15]; 0.248 in [16]; -0.101 in assay [17]. The results for the composite z-score in [18], in assay [19] and in assay [20] were 0.152, 0.439 and 0.777, respectively. Besides, the z-score in [2] is -0.792 (inactive); in assay [3] it was -0.968 (inactive); in [4], -0.268 (inactive); in [6], -0.909 (inactive); in assay [14] it was 0.497 (inactive).

Take `COC(=O)C(CC#Cc1ccc2c(c1)[C@]1(C(=O)N2)[C@H](C(=O)N2CCN(c3ncccn3)CC2)[C@H]2C(=O)O[C@H](c3ccccc3)[C@H](c3ccccc3)N2[C@@H]1c1ccc(OCCO)cc1)C(=O)OC`: the composite z-score in assay [1] was 1.53; in assay [5] it was 2.76; in assay [7], 0.0008; in assay [8], 1.3; in assay [9] it was 1.02; in assay [10], -0.0177. Also, the composite z-score in [11] was 1.22; in assay [12], 0.0224; in assay [13] it was -0.0434; in assay [15], 1.17; in assay [16] it was 0.994; in assay [17], 0.68. The composite z-score was 1.39 in [18], 0.612 in assay [19] and 0.0693 in assay [20]. The z-score in assay [2] is 3.19 (inactive); in [3] it was 2.13 (inactive); in [4] it was 5.67 (inactive); in [6], 0.54 (inactive); in [14], -0.152 (inactive).

Regarding `C=CCC(OC(C)=O)[C@@H]1[C@@H](N(Cc2cccc3ccccc23)C(=O)Cc2ccc(F)cc2)c2cc(OCCCO)ccc2N1C(=O)c1ccc2ccccc2n1` (stereo not given in full), the composite z-score in assay [1] was -0.293; in assay [5] it was 0.511; in [7], 0.15; in [8], -0.283; in [9] it was 0.104; in [10], -0.0897. In addition, the composite z-score in assay [11] was 0.12; in assay [12] it was 0.195; in [13], 0.429; in assay [15], -0.0905; in [16], -0.329; in assay [17], -0.06. The composite z-score in assay [18] is -0.159; in assay [19], -0.305; in assay [20] it was 1.36. Also, the z-score is -0.145 (inactive) in assay [2]; 0.732 (inactive) in [3]; -0.342 (inactive) in assay [4]; 0.265 (inactive) in assay [6]; 0.866 (inactive) in assay [14].

`CC(C)C[C@@H]1NC(=O)[C@@H]2C[C@H](C(=O)NCCCCN(C)C)[C@H](c3cccc(OCCO)c3)N2C1=O`: the composite z-score in [1] is 0.751; in assay [5], 2.85; in assay [7], -0.0258; in assay [8], 0.592; in [9], -0.087; in assay [10] it was -0.183. The composite z-score in assay [11] is 1.66; in assay [12] it was -0.224; in assay [13] it was 0.0176; in [15], -0.272; in [16], -1.24; in assay [17] it was -0.0053. For the same molecule, the values for the composite z-score in [18], in assay [19] and in [20] were -0.135, 0.212 and 0.266, respectively. Also, the z-score was -1.01 (inactive) in assay [2]; 0.162 (inactive) in [3]; -1.01 (inactive) in [4]; 0.659 (inactive) in assay [6]; -0.464 (inactive) in [14].
